Results reported in PubChem BioAssay (Tox21).
Unmarked numbers belong to inactive results. Inconclusive results are not listed. Where a call stands in place of a potency, no number is given. Active and inactive are the calls of the source. Calls come from the whole dose curve; as a rule, active = well fitted curve in the direction sought with a large enough effect in the repeat runs; inconclusive = weak or mixed curves; inactive = no such curve, though single readings can be large; an effect the other way counts as inactive or inconclusive.

Columns and labels:
[1] = Human pregnane X receptor (PXR) small molecule agonists, qHTS cell viability counter screen (AID 1346977); note: nearly all actives have a fitted effect of over 50% in size; note: potency is the fitted concentration of half-maximal effect
How it was run: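 Readout is CellTiter-Fluor fluorescence from PXR-Luc HepG2 cells. Plated cells rested 5hr, then were treated with compounds for 24hr at 37C and 5% CO2, with reagent present during the last hour.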

[2] = Caspase-3/7 induction in HepG2 cells by small molecules, qHTS assay (AID 1346978); note: nearly all actives have a fitted effect of over 15% in size; note: potency is the fitted concentration of half-maximal effect
How it was run: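 Wild-type HepG2 cells, 2,000/well, settled 5 hr at 37 C and 5% CO2, then compound-treated for 17 hr; caspase-3/7 activity read by luminescent Caspase-Glo 3/7 after 30 min at room temperature.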

[3] = Caspase-3/7 induction in CHO-K1 cells by small molecules, qHTS cell viability counter screen (AID 1346979); note: nearly all actives have a fitted effect of over 35% in size; note: potency is the fitted concentration of half-maximal effect
How it was run: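 To flag cytotoxic compounds, treated CHO-K1 wild-type cells were given CellTiter-Fluor at 16hr and read fluorescently after 1hr at 37C; the caspase-3/7 luminescence was measured in these same wells.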

[4] = Caspase-3/7 induction in HepG2 cells by small molecules, qHTS cell viability counter screen (AID 1346981); note: nearly all actives have a fitted effect of over 30% in size; note: potency is the fitted concentration of half-maximal effect
How it was run: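 Wild-type HepG2 cells, 2,000/well, settled 5 hr at 37 C, 5% CO2 before compound addition. Viability read by CellTiter-Fluor fluorescence, reagent added after 16 hr compound exposure, then 1 hr at 37C, in the same wells as the caspase read.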

[5] = biological target: Nuclear receptor subfamily 1 group I member 2 (Homo sapiens) (UniProt O75469); experiment: Human pregnane X receptor (PXR) small molecule agonists, qHTS assay (AID 1346982); note: nearly all actives have a fitted effect of over 35% in size; note: potency is the fitted concentration of half-maximal effect
How it was run: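 PXR-Luc HepG2 reporter cells (CYP3A4-driven luciferase) in 5% charcoal-stripped FBS medium, plated 5 h before compound addition, then treated 24 h at 37C. Luciferase read by ONE-Glo luminescence after 30 min at room temperature.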

[6] = biological target: Cytochrome P450 2D6 (Homo sapiens) (UniProt P10635); experiment: Cytochrome P450 Family 2 Subfamily D Member 6 (CYP2D6) small molecule antagonists: luciferase reporter qHTS assay (AID 1671196); note: nearly all actives have a fitted effect of over 50% in size; note: potency is the fitted concentration of half-maximal effect
How it was run: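 Cell-free P450-Glo system: CYP2D6 with proluciferin substrate was pre-incubated with compound for 10 min, then reacted with NADPH regeneration for 1 h at room temperature. Luciferin product was detected after 20 min, and data were reported as relative luminescence units.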

[7] = biological target: Cytochrome P450 2C19 (Homo sapiens) (UniProt P33261); experiment: Cytochrome P450 Family 2 Subfamily C Member 19 (CYP2C19) small molecule antagonists: luciferase reporter qHTS assay (AID 1671197); note: nearly all actives have a fitted effect of over 65% in size; note: potency is the fitted concentration of half-maximal effect
How it was run: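 CYP2C19 P450-Glo, 1536-well qHTS. Cpd + enzyme/proluciferin substrate 10 min RT; + NADPH regen, 37C 1 h; stop with luciferin detection reagent, 20 min RT, luminescence (RLU). Pos ctrl ketoconazole.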

[8] = biological target: Cytochrome P450 2C9 (Homo sapiens) (UniProt P11712); experiment: Cytochrome P450 Family 2 Subfamily C Member 9 (CYP2C9) small molecule antagonists: luciferase reporter qHTS assay (AID 1671198); note: nearly all actives have a fitted effect of over 50% in size; note: potency is the fitted concentration of half-maximal effect
How it was run: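 P450-Glo proluciferin substrate with CYP2C9 enzyme; 10 min RT preincubation, then NADPH regeneration 1 h at 37C; luciferin detection reagent 20 min RT, luminescence in relative luminescence units.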

[9] = biological target: Cytochrome P450 1A2 (Homo sapiens) (UniProt P05177); experiment: Cytochrome P450 Family 1 Subfamily A Member 2 (CYP1A2) small molecule antagonists: luciferase reporter qHTS assay (AID 1671199); note: nearly all actives have a fitted effect of over 50% in size; note: potency is the fitted concentration of half-maximal effect
How it was run: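 P450-Glo CYP1A2 enzyme–proluciferin substrate mix with compound 10 min at room temperature, then NADPH regeneration 1 h at room temperature. Luciferin detection reagent added, luminescence read after 20 min; furafylline positive control.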

[10] = biological target: Cytochrome P450 3A4 (Homo sapiens) (UniProt P08684); experiment: Cytochrome P450 Family 3 Subfamily A Member 4 (CYP3A4) small molecule antagonists: luciferase reporter qHTS assay (AID 1671201); note: nearly all actives have a fitted effect of over 50% in size; note: potency is the fitted concentration of half-maximal effect
How it was run: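 Setup: enzyme-substrate mix, compound pin transfer, 10 min RT. Reaction: NADPH regeneration solution, 1 h RT. Readout: detection reagent stops turnover, luminescence measured after 20 min, expressed in relative luminescence units.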

[11] = Caspase-3/7 induction in CHO-K1 cells by small molecules, qHTS assay (AID 1346980); note: nearly all actives have a fitted effect of over 15% in size
How it was run: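 Wild-type CHO-K1 cells exposed to compounds for 17hr at 37 C, 5% CO2. Caspase-3/7 activity then measured by Caspase-Glo 3/7 luminescence after 30min at room temperature.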

[12] = biological target: Voltage-gated inwardly rectifying potassium channel KCNH2 (Homo sapiens) (UniProt Q12809); experiment: Human Ether-a-go-go-Related Gene (hERG) channel small molecule antagonists: fluorescence cell-based qHTS assay (AID 1671200); note: nearly all actives have a fitted effect of over 50% in size; note: potency is the fitted concentration of half-maximal effect
How it was run: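 Measured: Tl+ flux via fluorescence (480/540 nm) in hERG-expressing U2OS cells after 1 h dye loading at room temperature.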

[13] = biological target: Nuclear receptor subfamily 1 group I member 2 (Rattus norvegicus) (UniProt Q9R1A7); experiment: Rat pregnane X receptor (rPXR) activation by small molecules, qHTS assay (AID 1346983); details: rPXR luciferase reporter cells, One-Glo luminescence, 24 h; max activation: active compounds read high; note: nearly all actives have a fitted effect of over 20% in size
How it was run: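 Cell-based rPXR activation assay: rPXR cells, 2,000 per well, rested 5hr at 37 C, then exposed to compounds in DMSO for 24 hr at 37 C. Luciferase activity read by One-Glo luminescence after 30 min at room temperature.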

[14] = biological target: Nuclear receptor subfamily 1 group I member 2 (Homo sapiens) (UniProt O75469); experiment: CYP3A4 induction through human pregnane X receptor (PXR) by small molecules, qHTS assay (AID 1346984); note: nearly all actives have a fitted effect of over 40% in size; note: potency is the fitted concentration of half-maximal effect
How it was run: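 DPX-2 HepG2 cells carrying a PXR response element and CYP3A4-promoter luciferase construct, treated with compounds 24 hr at 37C. Then P450-Glo CYP3A4 Luciferin-IPA substrate (3uM final) for 3 hr at 37C, One-Glo added, luminescence read.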

[15] = biological target: Nuclear receptor subfamily 1 group I member 2 (Homo sapiens) (UniProt O75469); experiment: Human pregnane X receptor (PXR) activation by small molecules, qHTS assay (AID 1346985); note: nearly all actives have a fitted effect of over 40% in size; note: potency is the fitted concentration of half-maximal effect
How it was run: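 DPX-2 cells (HepG2 co-transfected with a PXR response element and a CYP3A4-promoter luciferase construct) were seeded at 2,000 per well, rested 5 hr at 37C, then exposed to DMSO-dissolved compounds for 24 hr. Activation was read as luciferase luminescence.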

Chain of Cytochrome P450 1A2 (Homo sapiens) (P05177 whole entry, looked up): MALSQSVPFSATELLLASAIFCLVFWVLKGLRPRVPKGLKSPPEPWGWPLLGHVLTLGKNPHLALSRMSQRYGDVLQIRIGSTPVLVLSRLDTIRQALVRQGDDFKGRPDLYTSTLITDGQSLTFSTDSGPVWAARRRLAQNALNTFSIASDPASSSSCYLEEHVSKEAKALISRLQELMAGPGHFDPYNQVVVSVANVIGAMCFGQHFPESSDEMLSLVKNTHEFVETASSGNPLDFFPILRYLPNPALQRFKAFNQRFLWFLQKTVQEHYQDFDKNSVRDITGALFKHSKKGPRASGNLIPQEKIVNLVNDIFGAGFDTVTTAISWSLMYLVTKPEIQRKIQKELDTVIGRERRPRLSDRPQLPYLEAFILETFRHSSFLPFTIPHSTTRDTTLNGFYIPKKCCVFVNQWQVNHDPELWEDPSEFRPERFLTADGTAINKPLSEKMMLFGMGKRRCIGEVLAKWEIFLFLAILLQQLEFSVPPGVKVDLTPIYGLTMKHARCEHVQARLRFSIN
Chain of Nuclear receptor subfamily 1 group I member 2 (Rattus norvegicus) (Q9R1A7 whole entry, looked up): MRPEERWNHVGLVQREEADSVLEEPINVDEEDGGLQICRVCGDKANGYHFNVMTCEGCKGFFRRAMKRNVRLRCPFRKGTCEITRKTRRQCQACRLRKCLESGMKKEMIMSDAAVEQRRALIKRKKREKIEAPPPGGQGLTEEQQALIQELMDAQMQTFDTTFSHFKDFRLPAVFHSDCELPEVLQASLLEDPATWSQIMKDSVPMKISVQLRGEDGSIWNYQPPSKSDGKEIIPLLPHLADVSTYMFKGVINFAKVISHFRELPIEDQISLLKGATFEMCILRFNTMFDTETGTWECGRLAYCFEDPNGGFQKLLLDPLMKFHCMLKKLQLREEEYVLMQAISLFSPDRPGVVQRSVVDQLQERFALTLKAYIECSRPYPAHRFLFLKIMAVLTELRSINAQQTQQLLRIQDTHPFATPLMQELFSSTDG
Chain of Nuclear receptor subfamily 1 group I member 2 (Homo sapiens) (O75469 whole entry, looked up): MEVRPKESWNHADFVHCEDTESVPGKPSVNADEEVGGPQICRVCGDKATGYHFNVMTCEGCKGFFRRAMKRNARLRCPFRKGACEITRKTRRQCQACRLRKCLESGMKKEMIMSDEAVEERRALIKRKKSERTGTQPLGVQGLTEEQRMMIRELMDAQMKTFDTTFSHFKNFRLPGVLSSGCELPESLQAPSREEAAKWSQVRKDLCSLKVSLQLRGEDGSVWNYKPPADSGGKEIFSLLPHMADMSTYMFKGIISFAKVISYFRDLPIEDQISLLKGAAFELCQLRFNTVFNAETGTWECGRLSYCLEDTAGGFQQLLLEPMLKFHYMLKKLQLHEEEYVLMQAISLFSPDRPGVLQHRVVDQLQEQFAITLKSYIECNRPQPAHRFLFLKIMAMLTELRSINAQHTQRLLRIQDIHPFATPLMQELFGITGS
Chain of Voltage-gated inwardly rectifying potassium channel KCNH2 (Homo sapiens) (Q12809 whole entry, looked up): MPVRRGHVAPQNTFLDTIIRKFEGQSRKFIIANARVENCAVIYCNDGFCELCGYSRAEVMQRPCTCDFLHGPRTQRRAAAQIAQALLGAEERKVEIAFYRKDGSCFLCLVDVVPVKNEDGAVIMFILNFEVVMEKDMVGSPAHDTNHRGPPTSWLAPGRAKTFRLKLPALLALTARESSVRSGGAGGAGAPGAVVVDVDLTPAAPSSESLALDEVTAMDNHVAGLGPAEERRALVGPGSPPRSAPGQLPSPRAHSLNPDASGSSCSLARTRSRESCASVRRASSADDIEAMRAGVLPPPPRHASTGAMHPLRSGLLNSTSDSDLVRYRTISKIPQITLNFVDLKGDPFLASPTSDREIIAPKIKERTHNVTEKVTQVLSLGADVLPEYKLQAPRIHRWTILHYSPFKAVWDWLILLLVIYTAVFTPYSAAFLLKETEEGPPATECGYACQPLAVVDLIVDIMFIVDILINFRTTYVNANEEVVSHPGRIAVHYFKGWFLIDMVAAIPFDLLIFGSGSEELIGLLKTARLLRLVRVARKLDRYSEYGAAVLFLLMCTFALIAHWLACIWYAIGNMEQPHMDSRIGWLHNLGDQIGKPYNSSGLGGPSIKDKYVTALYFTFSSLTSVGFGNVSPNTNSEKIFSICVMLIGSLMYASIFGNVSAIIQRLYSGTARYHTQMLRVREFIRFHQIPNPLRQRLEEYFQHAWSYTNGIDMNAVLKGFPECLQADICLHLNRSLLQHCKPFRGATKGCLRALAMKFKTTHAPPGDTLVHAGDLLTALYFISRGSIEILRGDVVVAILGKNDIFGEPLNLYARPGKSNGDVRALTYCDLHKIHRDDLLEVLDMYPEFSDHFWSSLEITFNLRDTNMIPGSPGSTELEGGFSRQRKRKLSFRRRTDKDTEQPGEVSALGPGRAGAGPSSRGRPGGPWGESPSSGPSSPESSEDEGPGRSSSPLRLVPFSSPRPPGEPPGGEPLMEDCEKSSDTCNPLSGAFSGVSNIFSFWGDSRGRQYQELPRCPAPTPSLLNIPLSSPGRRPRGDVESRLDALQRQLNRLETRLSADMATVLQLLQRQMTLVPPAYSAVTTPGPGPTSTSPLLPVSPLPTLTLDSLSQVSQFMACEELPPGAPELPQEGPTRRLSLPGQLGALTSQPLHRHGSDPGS
Chain of Cytochrome P450 2C9 (Homo sapiens) (P11712 whole entry, looked up): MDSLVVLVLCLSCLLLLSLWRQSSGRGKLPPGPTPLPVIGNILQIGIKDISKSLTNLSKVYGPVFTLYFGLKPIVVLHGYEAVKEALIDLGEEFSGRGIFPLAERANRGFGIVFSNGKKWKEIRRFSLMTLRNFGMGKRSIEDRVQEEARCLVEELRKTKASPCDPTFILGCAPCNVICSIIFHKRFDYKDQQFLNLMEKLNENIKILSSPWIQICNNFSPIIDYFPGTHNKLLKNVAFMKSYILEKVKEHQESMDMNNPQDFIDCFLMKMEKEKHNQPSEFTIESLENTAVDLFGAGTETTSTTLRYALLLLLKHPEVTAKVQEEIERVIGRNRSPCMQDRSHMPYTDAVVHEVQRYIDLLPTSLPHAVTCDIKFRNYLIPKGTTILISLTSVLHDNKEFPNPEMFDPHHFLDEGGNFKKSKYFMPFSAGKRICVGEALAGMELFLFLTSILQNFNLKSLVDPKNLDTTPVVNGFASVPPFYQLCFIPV
Chain of Cytochrome P450 2D6 (Homo sapiens) (P10635 whole entry, looked up): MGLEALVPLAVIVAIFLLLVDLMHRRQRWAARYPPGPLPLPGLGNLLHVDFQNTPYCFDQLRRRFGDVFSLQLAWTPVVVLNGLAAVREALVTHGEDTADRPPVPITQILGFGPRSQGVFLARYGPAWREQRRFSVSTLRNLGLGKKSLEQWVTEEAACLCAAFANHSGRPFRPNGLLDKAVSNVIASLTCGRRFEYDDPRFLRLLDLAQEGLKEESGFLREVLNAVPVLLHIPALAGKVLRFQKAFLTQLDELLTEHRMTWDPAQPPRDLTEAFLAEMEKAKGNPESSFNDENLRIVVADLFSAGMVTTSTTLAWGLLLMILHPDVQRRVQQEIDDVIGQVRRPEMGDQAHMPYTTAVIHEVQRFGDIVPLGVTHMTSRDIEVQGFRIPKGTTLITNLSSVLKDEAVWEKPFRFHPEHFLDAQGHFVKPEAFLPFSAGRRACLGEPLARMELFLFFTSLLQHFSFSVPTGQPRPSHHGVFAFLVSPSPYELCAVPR
Chain of Cytochrome P450 2C19 (Homo sapiens) (P33261 whole entry, looked up): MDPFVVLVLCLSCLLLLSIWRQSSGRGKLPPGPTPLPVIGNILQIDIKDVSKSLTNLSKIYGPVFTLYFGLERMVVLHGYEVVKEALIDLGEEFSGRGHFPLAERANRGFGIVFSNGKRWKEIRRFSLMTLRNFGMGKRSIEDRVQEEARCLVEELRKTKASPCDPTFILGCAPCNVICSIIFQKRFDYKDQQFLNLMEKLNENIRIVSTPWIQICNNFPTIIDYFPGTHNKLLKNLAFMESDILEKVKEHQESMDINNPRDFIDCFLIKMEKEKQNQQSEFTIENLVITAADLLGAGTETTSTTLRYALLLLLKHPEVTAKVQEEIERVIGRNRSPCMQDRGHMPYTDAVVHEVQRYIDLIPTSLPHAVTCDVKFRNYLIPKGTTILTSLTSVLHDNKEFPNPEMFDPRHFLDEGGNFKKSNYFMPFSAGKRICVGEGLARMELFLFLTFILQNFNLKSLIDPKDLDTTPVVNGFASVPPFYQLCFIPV
Chain of Cytochrome P450 3A4 (Homo sapiens) (P08684 whole entry, looked up): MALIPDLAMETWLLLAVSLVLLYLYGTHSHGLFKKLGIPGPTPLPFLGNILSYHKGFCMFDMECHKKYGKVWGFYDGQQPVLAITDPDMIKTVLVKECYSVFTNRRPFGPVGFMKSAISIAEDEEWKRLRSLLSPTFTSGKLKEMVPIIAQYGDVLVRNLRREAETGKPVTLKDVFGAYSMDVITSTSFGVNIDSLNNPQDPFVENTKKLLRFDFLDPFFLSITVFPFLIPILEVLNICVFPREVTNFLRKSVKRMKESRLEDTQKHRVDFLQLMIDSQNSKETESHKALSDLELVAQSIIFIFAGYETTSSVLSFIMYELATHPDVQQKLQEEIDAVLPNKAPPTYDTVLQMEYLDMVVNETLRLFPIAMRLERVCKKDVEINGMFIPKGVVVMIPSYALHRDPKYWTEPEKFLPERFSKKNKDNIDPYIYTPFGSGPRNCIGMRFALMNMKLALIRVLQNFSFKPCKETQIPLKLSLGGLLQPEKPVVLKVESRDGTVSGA

SMILES | Potency [1] | Potency [2] | Potency [3] | Potency [4] | Potency [5] | Potency [6] | Potency [7] | Potency [8] | Potency [9] | Potency [10] | outcome [11] | Potency [12] | max activation [13] | Potency [14] | Potency [15]
O=C(/C=C/c1ccccc1)OCCCc1ccccc1 | inactive | inactive | inactive | inactive | inactive | inactive | 39.9 µM (active) | 22.4 µM (active) | 12.6 µM (active) | inactive |  |  |  |  | 
CC(=O)Nc1ccc(N)cc1 |  | inactive | inactive | inactive |  | 40.5 µM (active) | inactive |  | 40.5 µM (active) | 28.7 µM (active) | inactive | inactive |  |  | 
CCCCOC(=O)CCS |  | inactive | inactive | inactive | inactive |  |  | 63.3 µM (active) |  | inactive | inactive | inactive |  |  | 
CC1CC(O)CC(C)(C)C1 (centres undefined) |  | inactive | inactive | inactive | inactive | inactive | inactive | inactive |  | inactive | inactive | inactive | -0.957% | inactive | inactive
CC(C)(C)CC(C)(C)c1ccc(OCCO)cc1 | 27.1 µM (active) |  | 54.2 µM (active) | 48.3 µM (active) | 15.3 µM (active) | inactive | 79.2 µM (active) | 31.5 µM (active) | inactive | 17.7 µM (active) | inactive |  | -7.23% | 3.55 µM (active) | inactive
CCOc1cc(N)c(Cl)cc1C(=O)NCC1CN(Cc2ccc(F)cc2)CCO1 (centres undefined) |  | inactive | inactive |  | 5.31 µM (active) | inactive | 3.47 µM (active) |  | 1.55 µM (active) |  |  |  | 0.0903% | inactive | 12.6 µM (active)
CCCCCCCCCCCC(=O)[O][Sn]([CH2]CCC)([CH2]CCC)[O]C(=O)CCCCCCCCCCC |  | inactive | inactive | inactive | inactive | inactive | inactive | inactive | inactive | inactive | inactive | inactive | -0.202% | inactive | inactive
CCn1cc(C(=O)O)c(=O)c2cc(F)c(N3CCNCC3)nc21 |  | inactive | inactive | inactive | inactive | inactive | inactive | inactive | inactive | inactive | inactive |  | -1.42% | inactive | inactive
Cc1cnc(C)c(C)n1 |  | inactive | inactive | inactive | inactive | inactive | inactive | inactive |  | inactive | inactive |  |  |  | 
Cc1ccc(S(=O)(=O)NC2CCCCC2)cc1 | inactive | inactive |  | inactive | 27.1 µM (active) | inactive | 6.28 µM (active) | 22.3 µM (active) |  | 17.7 µM (active) | inactive |  |  |  | 
O=C(c1ccc(O)cc1)c1ccc(Cl)cc1 |  | inactive |  | inactive | 24.9 µM (active) | 64.7 µM (active) | 18.2 µM (active) | 25.7 µM (active) | 18.2 µM (active) |  | inactive | inactive |  |  | 
CC(=O)CC(c1ccc([N+](=O)[O-])cc1)c1c(O)c2ccccc2oc1=O (centres undefined) | inactive | inactive |  | inactive | inactive | 38.9 µM (active) | 8.71 µM (active) | 2.45 µM (active) | inactive | inactive |  | inactive | -1.52% | inactive | inactive
Cc1nc2ccccn2c(=O)c1CCN1CCC(C(=O)c2ccc(F)cc2)CC1 |  | inactive | inactive | inactive | inactive | 4.36 µM (active) | inactive | inactive | inactive | inactive | inactive | 9.52 µM (active) |  |  | 
COCCOC |  | inactive | 14.6 µM (active) | 13 µM (active) |  |  |  |  |  |  | inactive | inactive |  |  | 
CC(=O)Oc1ccc(C(=C2CCCCC2)c2ccc(OC(C)=O)cc2)cc1 | inactive | inactive |  | inactive |  | 15.5 µM (active) | 9.77 µM (active) | 9.77 µM (active) | inactive | inactive |  |  | -2.09% | inactive | inactive
CN1CCCN=C1/C=C/c1cccs1 |  | inactive | inactive | inactive |  |  |  |  |  |  | inactive |  |  |  | 
C=C(C)C(=O)OCCOC(=O)CC(C)=O |  | inactive | inactive | inactive | inactive | inactive | inactive |  |  |  | inactive |  |  |  | 
COC(=O)Nc1nc2ccc(C(=O)c3cccs3)cc2[nH]1 |  | 0.266 µM (active) |  | inactive | 26.6 µM (active) | 38.9 µM (active) |  |  | 12.9 µM (active) | inactive | inactive | inactive |  |  | 
CC(=O)OCC(=O)[C@@]12OC(C)(C)O[C@@H]1C[C@H]1[C@@H]3C[C@H](F)C4=CC(=O)C=C[C@]4(C)[C@@]3(F)[C@@H](O)C[C@@]12C |  | inactive |  | inactive |  |  |  |  |  |  | inactive |  |  |  | 
COc1ccc([C@@H]2Sc3ccccc3NC(=O)[C@@H]2O)cc1 |  | inactive | inactive | inactive | inactive |  | 21.9 µM (active) | 17.4 µM (active) |  | inactive |  |  |  |  | 
COc1cc2c(N3CCN(C(=O)Nc4ccc(OC(C)C)cc4)CC3)ncnc2cc1OCCCN1CCCCC1 |  | inactive | 23.7 µM (active) |  | inactive | 15.5 µM (active) | inactive | inactive | inactive | inactive | inactive |  |  |  | 
